Measurements: PubChem BioAssay AID1159580 (chemical genetic matrix, 2015)
Where “and” joins values, the source holds several entries; their conditions need not be identical. Equal values may be shown once. About 2,000 (36%) of roughly 5,500 compounds were called active. Another 18% or so got no clear call; they are omitted. Cut-off read from the data, not from the text of the source: active = normalized growth mostly below about 0.91 (no sharp cut-off); inconclusive = no clear call, values can overlap the other calls; inactive = mostly above about 0.92. This is one part of the list.

Assay: chemical genetic growth profiling, strain panel (AID 1159580);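 note: tested at 20 µM; growth read once vehicle control cultures reached saturation at 30 °C; 1 = growth at the plate median or of vehicle wells; lower values mean less growth of the strain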
Conditions: S. cerevisiae deletion strains, growth OD

Measured: normalized growth

CC1(C)C2CC[C@]3(C)C(C(=O)C=C4[C@@H]5C[C@@](C)(C(=O)O)CC[C@]5(C)CC[C@]43C)[C@@]2(C)CC[C@@H]1O (stereo not given in full)
inactive: locus YAL013W, strain DEP1, stronger effect = lower value 1.02 | locus YAL021C, strain ccr4, stronger effect = lower value 1.02 | locus YAL026C, strain drs2, stronger effect = lower value 0.999 | locus YAL030W, strain snc1, stronger effect = lower value 1 | locus YBL061C, strain skt5, stronger effect = lower value 1.02 | locus YBR009C, strain hhf1, stronger effect = lower value 0.93 | locus YBR021W, strain FUR4, stronger effect = lower value 0.961 | locus YBR023C, strain chs3, stronger effect = lower value 1.02 | locus YBR171W, strain sec66, stronger effect = lower value 1 | locus YBR229C, strain ROT2, stronger effect = lower value 1.06 | locus YBR231C, strain swc5, stronger effect = lower value 1.08 | locus YBR279W, strain paf1, stronger effect = lower value 1.03 | locus YCL011C, strain gbp2, stronger effect = lower value 0.988 | locus YCL016C, strain dcc1, stronger effect = lower value 1.03 | locus YCL029C, strain bik1, stronger effect = lower value 0.956 | locus YCL069W, strain vba3, stronger effect = lower value 1 | locus YCR088W, strain abp1, stronger effect = lower value 1.02 | locus YDL005C, strain med2, stronger effect = lower value 1.01 | locus YDL035C, strain GPR1, stronger effect = lower value 0.873 | locus YDL040C, strain nat1, stronger effect = lower value 1.03 | locus YDL074C, strain BRE1, stronger effect = lower value 1.02 | locus YDL101C, strain DUN1, stronger effect = lower value 1.02 | locus YDL185W, strain tfp1, stronger effect = lower value 1.04 | locus YDL192W, strain arf1, stronger effect = lower value 0.996 | locus YDR001C, strain nth1, stronger effect = lower value 1.01 | locus YDR069C, strain doa4, stronger effect = lower value 1 | locus YDR101C, strain arx1, stronger effect = lower value 0.98 | locus YDR137W, strain rgp1, stronger effect = lower value 0.879 | locus YDR159W, strain sac3, stronger effect = lower value 0.908 | locus YDR162C, strain NBP2, stronger effect = lower value 0.986 | locus YDR195W, strain ref2 1.07 | locus YDR297W, strain sur2, stronger effect = lower value 0.978 | locus YDR318W, strain mcm21, stronger effect = lower value 0.997 | locus YDR334W, strain swr1, stronger effect = lower value 0.964 | locus YDR335W, strain msn5, stronger effect = lower value 1.01 | locus YDR388W, stronger effect = lower value 1.01 | locus YDR392W, strain spt3, stronger effect = lower value 1.02 | locus YDR502C, strain sam2, stronger effect = lower value 0.968 | locus YEL003W, strain gim4, stronger effect = lower value 0.932 | locus YEL037C, strain rad23, stronger effect = lower value 1 | locus YEL061C, strain CIN8 (second series), stronger effect = lower value 1.01 | locus YER015W, strain faa2, stronger effect = lower value 1.02 | locus YER016W, strain bim1, stronger effect = lower value 1.01 | locus YER110C, stronger effect = lower value 1.04 | locus YER111C, strain swi4, stronger effect = lower value 1.03 | locus YER155C, strain BEM2 (second series), stronger effect = lower value 1.13 | locus YER155C, strain BEM2, stronger effect = lower value 1.06 | locus YER167W, strain BCK2, stronger effect = lower value 1.07 | locus YFR010W, strain ubp6, stronger effect = lower value 0.943 | locus YGL086W, strain mad1, stronger effect = lower value 1.01 | locus YGL167C, strain pmr1, stronger effect = lower value 0.996 | locus YGL227W, strain vid30, stronger effect = lower value 1.02 | locus YGL240W, strain doc1, stronger effect = lower value 0.986 | locus YGL248W, strain PDE1, stronger effect = lower value 0.985 | locus YGL253W, strain hxk2, stronger effect = lower value 1.02 | locus YGR078C, strain PAC10, stronger effect = lower value 1.02 | locus YGR135W, strain pre9, stronger effect = lower value 0.981 | locus YGR252W, strain gcn5, stronger effect = lower value 0.833 | locus YHR013C, strain ard1, stronger effect = lower value 1.1 | locus YHR027C, strain rpn1, stronger effect = lower value 0.956 | locus YHR030C, strain SLT2, stronger effect = lower value 1.07 and 0.991 | locus YHR079C, strain IRE1 (second series), stronger effect = lower value 1.02 | locus YHR079C, strain IRE1, stronger effect = lower value 0.973 | locus YHR094C, strain hxt1, stronger effect = lower value 1.03 | locus YHR129C, strain ARP1, stronger effect = lower value 1.07 | locus YHR142W, strain chs7, stronger effect = lower value 1.01 | locus YHR200W, strain rpn10, stronger effect = lower value 1.03 | locus YIL066C, strain RNR3, stronger effect = lower value 1.03 | locus YIL073C, strain SPO22, stronger effect = lower value 0.956 | locus YIL125W, strain kgd1, stronger effect = lower value 1.01 | locus YIR030C, strain dcg1, stronger effect = lower value 1.01 | locus YJL092W, strain hpr5, stronger effect = lower value 1.02 | locus YJL095W, strain BCK1 (second series), stronger effect = lower value 1.02 | locus YJL095W, strain BCK1, stronger effect = lower value 0.971 and 0.979 | locus YJL115W, strain asf1, stronger effect = lower value 1.01 | locus YJL129C, strain trk1, stronger effect = lower value 1.04 | locus YJL134W, strain LCB3, stronger effect = lower value 1.05 | locus YJL154C, strain vps35, stronger effect = lower value 1.01 | locus YJL164C, strain tpk1, stronger effect = lower value 0.946 | locus YJL166W, strain qcr8, stronger effect = lower value 0.974 | locus YJL168C, strain set2, stronger effect = lower value 1.03 | locus YJL187C, strain SWE1 (second series), stronger effect = lower value 1 | locus YJR043C, strain POL32, stronger effect = lower value 0.99 | locus YJR066W, strain TOR1, stronger effect = lower value 0.953 | locus YJR075W, strain HOC1, stronger effect = lower value 1.04 | locus YKL160W, strain elf1, stronger effect = lower value 1.01 | locus YKL190W, strain CNB1, stronger effect = lower value 1.08 | locus YKR001C, strain vps1, stronger effect = lower value 0.992 | locus YKR026C, strain gcn3, stronger effect = lower value 1.02 | locus YKR091W, strain srl3, stronger effect = lower value 1.01 | locus YLL001W, strain dnm1, stronger effect = lower value 0.952 | locus YLL026W, stronger effect = lower value 1.01 | locus YLL041C, strain sdh2, stronger effect = lower value 1.03 | locus YLR027C, strain aat2, stronger effect = lower value 1 | locus YLR039C, strain RIC1, stronger effect = lower value 1.03 | locus YLR058C, strain SHM2, stronger effect = lower value 1.01 | locus YLR102C, strain apc9, stronger effect = lower value 1.03 | locus YLR113W, strain HOG1, stronger effect = lower value 0.974 | locus YLR221C, strain rsa3, stronger effect = lower value 0.918 | locus YLR258W, strain gsy2, stronger effect = lower value 1 | locus YLR262C, strain YPT6 (second series), stronger effect = lower value 0.88 | locus YLR262C, strain YPT6, stronger effect = lower value 0.933 | locus YLR268W, strain sec22, stronger effect = lower value 0.953 | locus YLR320W, strain mms22, stronger effect = lower value 0.941 | locus YLR330W, strain CHS5, stronger effect = lower value 1.06 | locus YLR342W, strain FKS1 (second series), stronger effect = lower value 0.977 | locus YLR342W, strain FKS1, stronger effect = lower value 0.961 | locus YLR357W, strain rsc2, stronger effect = lower value 1.08 | locus YLR370C, strain arc18, stronger effect = lower value 1.04 | locus YLR371W, strain rom2, stronger effect = lower value 1.04 | locus YLR384C, strain iki3, stronger effect = lower value 1.03 | locus YLR418C, strain cdc73, stronger effect = lower value 0.991 | locus YML016C, strain PPZ1, stronger effect = lower value 1.05 | locus YML032C, strain rad52, stronger effect = lower value 0.973 | locus YML120C, strain ndi1, stronger effect = lower value 0.933 | locus YML124C, strain tub3, stronger effect = lower value 1.03 | locus YMR058W, strain fet3, stronger effect = lower value 0.983 | locus YMR078C, strain ctf18, stronger effect = lower value 1.04 | locus YMR129W, stronger effect = lower value 1.02 | locus YMR205C, strain PFK2, stronger effect = lower value 0.99 | locus YMR223W, strain ubp8, stronger effect = lower value 0.978 | locus YMR231W, strain pep5, stronger effect = lower value 0.99 | locus YMR307W, strain GAS1, stronger effect = lower value 0.902 | locus YNL067W, strain RPL9B, stronger effect = lower value 0.987 | locus YNL071W, strain lat1, stronger effect = lower value 0.996 | locus YNL128W, strain TEP1, stronger effect = lower value 1.05 | locus YNL153C, strain GIM3, stronger effect = lower value 0.982 | locus YNL183C, strain NPR1, stronger effect = lower value 0.933 | locus YNL209W, strain ssb2, stronger effect = lower value 1.03 | locus YNL233W, strain BNI4, stronger effect = lower value 0.992 | locus YNL248C, strain rpa49, stronger effect = lower value 1.01 | locus YNL250W, strain rad50, stronger effect = lower value 0.998 | locus YNL271C, strain bni1, stronger effect = lower value 0.994 | locus YNL298W, strain CLA4, stronger effect = lower value 0.942 | locus YNL307C, strain MCK1, stronger effect = lower value 1.03 | locus YNL322C, strain KRE1 (second series), stronger effect = lower value 0.982 | locus YNL322C, strain KRE1, stronger effect = lower value 1.05 | locus YNR049C, strain mso1, stronger effect = lower value 1.03 | locus YNR052C, strain pop2, stronger effect = lower value 0.955 | locus YOL006C, strain TOP1, stronger effect = lower value 0.968 | locus YOL012C, strain htz1 1.55 | locus YOL147C, strain pex11, stronger effect = lower value 1.03 | locus YOR061W, strain CKA2, stronger effect = lower value 1.04 | locus YOR069W, strain VPS5, stronger effect = lower value 1.05 | locus YOR070C, strain gyp1, stronger effect = lower value 1.01 | locus YOR080W, strain dia2, stronger effect = lower value 1 | locus YOR083W, strain WHI5, stronger effect = lower value 0.922 | locus YOR106W, strain vam3, stronger effect = lower value 0.925 | locus YOR136W, strain idh2, stronger effect = lower value 1.01 | locus YOR144C, strain elg1, stronger effect = lower value 1.02 | locus YOR231W, strain MKK1, stronger effect = lower value 0.966 | locus YOR265W, strain rbl2, stronger effect = lower value 1 | locus YOR270C, strain vph1, stronger effect = lower value 0.918 | locus YOR290C, strain snf2, stronger effect = lower value 0.989 | locus YOR316C, strain cot1, stronger effect = lower value 1.03 | locus YPL051W, strain arl3, stronger effect = lower value 1.02 | locus YPL055C, strain LGE1, stronger effect = lower value 1.06 | locus YPL078C, strain atp4, stronger effect = lower value 1.02 | locus YPL106C, strain sse1, stronger effect = lower value 1.13 | locus YPL240C, strain hsp82, stronger effect = lower value 1.01 | locus YPL256C, strain CLN2, stronger effect = lower value 1.05 | locus YPR119W, strain clb2, stronger effect = lower value 1.03 | locus YPR141C, strain kar3, stronger effect = lower value 1.05 | locus YPR163C, strain tif3, stronger effect = lower value 1.03 | locus YPR167C, strain met16, stronger effect = lower value 1.02 | strain wtn01, stronger effect = lower value 0.966
active: locus YGL078C, strain dbp3, stronger effect = lower value 0.907 | locus YGL173C, strain kem1, stronger effect = lower value 0.876 | locus YKL009W, strain mrt4, stronger effect = lower value 0.864 | locus YKL068W, stronger effect = lower value 1.08 [resistant] | locus YKL085W, strain MDH1 (second series), stronger effect = lower value 1.07 [resistant] | locus YKL085W, strain MDH1, stronger effect = lower value 1.07 [resistant] | locus YMR125W, strain sto1, stronger effect = lower value 1.12 [resistant] | locus YOR001W, strain rrp6, stronger effect = lower value 0.886 | locus YOR184W, strain ser1, stronger effect = lower value 0.857
